# Measurements from PubChem BioAssay (EPA / NIEHS).
# Records with an inconclusive call do not appear. Calls of active or inactive are those of the source. Rule for the calls: active = hit-call score of the fitted dose curve at least 0.9, where 1 is the maximum; inconclusive = response in the unintended direction; inactive = score below 0.9.
# Test system: Sodium/Iodide Symporter (NIS), SLC5A5 (gene 6528)
# Assay: CPHEA_Stoker_NIS_Inhibition_RAIU: CPHEA's Radioactive Iodide Uptake (RAIU) Assay for Sodium/Iodide Symporter (NIS) Inhibition, Stoker and Laws Labs (AID 2283841)
# Method in brief: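 hNIS-HEK293T-EPA cells incubated 2 h at room temperature with compound (0.001–100 uM, 0.5% DMSO) and 329 pM final 125I in HBSS/10 mM HEPES, pH 7.4. Intracellular 125I counted; normalised to DMSO maximal uptake, triplicate, three biological replicates.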
SMILES,outcome,AC50
O=C/C=C/c1ccccc1,inactive,
CCOP(=S)(OCC)SCSP(=S)(OCC)OCC,inactive,
O=C(NCO)NCO,inactive,
O=C(Nc1ccc2[nH]ccc2c1)c1cc2cc(F)ccc2n1Cc1cccc(F)c1,inactive,
CCC(C)(C)c1ccc(O)c(C(C)(C)CC)c1,inactive,
CC(=O)[O][Hg][c]1ccccc1,,50 µM (active)
CC(C)(c1ccccc1)c1ccc(O)c(C(C)(C)c2ccccc2)c1,inactive,
CC(=O)c1cc(C(C)(C)C)cc2c1CCC2(C)C,inactive,
c1cc[c]([Hg][c]2ccccc2)cc1,inactive,
Cn1sc(Cl)cc1=O,inactive,
[O-][Cl+2]([O-])O,inactive,
CCCCCCCCSC(=O)Oc1cc(Cl)nnc1-c1ccccc1,inactive,
COP(=S)(OC)Oc1ccc(Sc2ccc(OP(=S)(OC)OC)cc2)cc1,inactive,
Cc1ccccc1C(=O)Nc1cccc(OC(C)C)c1,inactive,
CCN1CCC2(CC1)COc1cc3c(cc12)N(C(=O)c1ccc(-c2ccc(-c4nnc(C)o4)cc2C)cc1)CC3,,72.8 µM (active)
CC(C)c1cccc(C(C)C)c1O,inactive,
O=C(O)C(F)(F)C(F)(F)C(F)(F)C(F)(F)C(F)(F)C(F)(F)F,inactive,
CC(C)(c1ccc(OCC2CO2)cc1)c1ccc(OCC2CO2)cc1 (centres undefined),inactive,
O=C(OC1CCCCC1)c1ccccc1C(=O)OC1CCCCC1,inactive,
C=C(C)C(=O)[O][Sn]([CH2]CCC)([CH2]CCC)[CH2]CCC,,5.24 µM (active)
Fc1ccc(C2(Cn3cncn3)OC2c2ccccc2Cl)cc1 (centres undefined),inactive,
CCOP(=S)(OCC)Oc1nc(Cl)c(Cl)cc1Cl,inactive,

# Test system: not listed separately
# Assay: CPHEA_Stoker_NIS_Cytotoxicity: Cytotoxicity Assessment for CPHEA's Radioactive Iodide Uptake (RAIU) Assay for Sodium/Iodide Symporter (NIS) Inhibition, Stoker and Laws Labs (AID 2283897);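 for AC50: active means loss of ATP signal versus DMSO meaning cytotoxicity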
# Method in brief: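 hNIS-HEK293T-EPA cells, human NIS expressed in HEK293T, treated 2 h with chemicals (0.001–100 uM, 0.5% final DMSO). ATP content read by CellTiter-Glo luminescence; loss of signal analysed relative to DMSO.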
SMILES,outcome,AC50
O=C/C=C/c1ccccc1,inactive,
CCOP(=S)(OCC)SCSP(=S)(OCC)OCC,inactive,
O=C(NCO)NCO,inactive,
O=C(Nc1ccc2[nH]ccc2c1)c1cc2cc(F)ccc2n1Cc1cccc(F)c1,inactive,
CCC(C)(C)c1ccc(O)c(C(C)(C)CC)c1,,9.92 µM (active)
CC(=O)[O][Hg][c]1ccccc1,,9.92 µM (active)
CC(C)(c1ccccc1)c1ccc(O)c(C(C)(C)c2ccccc2)c1,inactive,
CC(=O)c1cc(C(C)(C)C)cc2c1CCC2(C)C,inactive,
c1cc[c]([Hg][c]2ccccc2)cc1,inactive,
Cn1sc(Cl)cc1=O,inactive,
[O-][Cl+2]([O-])O,inactive,
CCCCCCCCSC(=O)Oc1cc(Cl)nnc1-c1ccccc1,inactive,
COP(=S)(OC)Oc1ccc(Sc2ccc(OP(=S)(OC)OC)cc2)cc1,inactive,
Cc1ccccc1C(=O)Nc1cccc(OC(C)C)c1,inactive,
CCN1CCC2(CC1)COc1cc3c(cc12)N(C(=O)c1ccc(-c2ccc(-c4nnc(C)o4)cc2C)cc1)CC3,,8.43 µM (active)
CC(C)c1cccc(C(C)C)c1O,inactive,
O=C(O)C(F)(F)C(F)(F)C(F)(F)C(F)(F)C(F)(F)C(F)(F)F,inactive,
CC(C)(c1ccc(OCC2CO2)cc1)c1ccc(OCC2CO2)cc1 (centres undefined),inactive,
O=C(OC1CCCCC1)c1ccccc1C(=O)OC1CCCCC1,inactive,
C=C(C)C(=O)[O][Sn]([CH2]CCC)([CH2]CCC)[CH2]CCC,,1.25 µM (active)
Fc1ccc(C2(Cn3cncn3)OC2c2ccccc2Cl)cc1 (centres undefined),inactive,
CCOP(=S)(OCC)Oc1nc(Cl)c(Cl)cc1Cl,inactive,
